{
  "source": "PubChem BioAssay (NCI)",
  "note": "Compounds without any hit were thinned out: in the full panel of roughly 83,000, 20% have a hit.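 The test compound was applied at a single concentration to cells in 96-well plates for 48 hours, and percent growth was recorded.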 The source made the active and inactive calls. Rule for the calls: active = growth percent below 10; inactive = the rest.",
  "data": [
    {"tested_on": "UO-31 renal", "assay": "NCI-60 one-dose screen, 48 h (100 = growth as untreated, 0 = no growth, -100 = all killed)", "settings": "10 µM unless noted", "values": [
      {"smiles": "CCCCCCCC[C@@H]1N[C@@H](C(=O)OC)Cc2c1[nH]c1ccccc21", "growth": "73.9% (inactive)"},
      {"smiles": "COC(=O)c1cc(N=C2NC(=O)/C(=C/C=C/c3ccccc3)S2)ccc1O", "growth": "53.8% (inactive)"},
      {"smiles": "CSc1nnc(-c2cc3c([nH]c4ccccc43)c(-c3cccc(O)c3)n2)n1-c1ccccc1", "growth": "39.7% (inactive)"},
      {"smiles": "Cc1ccc(-c2nc([P+](c3ccccc3)(c3ccccc3)c3ccccc3)c(S(=O)(=O)c3ccc(C)cc3)o2)cc1", "growth": "14.9% (inactive)"},
      {"smiles": "O=S(=O)(NCCNc1nccc(-c2c(-c3ccc(F)c(O)c3)nc3occn23)n1)c1ccc(Cl)cc1", "growth": "81.6% (inactive)"},
      {"smiles": "COc1ccc2c(c1)c(-c1nc(-c3c[nH]c4ccncc34)cs1)cn2C", "growth": "-88% (active)"},
      {"smiles": "CC(C)c1ccc(C(=O)Nc2nc3ccc(O)c(CN(C)C)c3s2)cc1", "growth": "91.2% (inactive)"},
      {"smiles": "O=C1Nc2ccccc2/C1=C/c1nc2ccccc2c(=O)[nH]1", "growth": "64.4% (inactive)"},
      {"smiles": "O=C(c1ccccc1)c1ccc(C2CCCCC2)cc1", "growth": "98.2% (inactive)"},
      {"smiles": "C=CC(=O)N1CCN(c2cccc(Oc3nccc(Nc4nnc(-c5ccc(Br)cc5)s4)n3)c2)CC1", "growth": "66.7% (inactive)"},
      {"smiles": "O=C1C(Cl)=C(Nc2ccc(S(=O)(=O)N3CCOCC3)cc2)C(=O)c2ccccc21", "growth": "52.8% (inactive)"},
      {"smiles": "CCOC(=O)C1=C(C)NC(=O)NC1c1c(Cl)n(CCCl)c2ccccc12", "note": "(stereo not given)", "growth": "68.5% (inactive)"},
      {"smiles": "CCCC/C=C/[C@@H]1C[C@H]1CCO", "growth": "87% (inactive)"},
      {"smiles": "C=C(CBr)[C@@H]1CC[C@]2(C(=O)O)CC[C@]3(C)[C@H](CC[C@@H]4[C@@]5(C)CCC(=O)C(C)(C)[C@@H]5CC[C@]43C)[C@@H]12", "growth": "56.2% (inactive)"},
      {"smiles": "CC/C=C\\C[C@H](O)C/C=C1/C(=O)C=C[C@@H]1C/C=C\\CCCC(=O)N(C)C", "growth": "-81.3% (active)"},
      {"smiles": "CNC(=O)c1[nH]cc(-c2ccc(OC)cc2)c1-c1cc(OC)c2c(c1OC)OCO2", "growth": "82.9% (inactive)"},
      {"smiles": "O=C(/C=C/c1cccs1)Nc1ncc(Cc2ccccc2F)s1", "growth": "36.2% (inactive)"},
      {"smiles": "CCCn1cc2c(=O)nc3sc(Cc4ccccc4)c(C)n3c2n1", "growth": "78.5% (inactive)"},
      {"smiles": "CCC(C)N(CCNc1cc(OC)cc2cccnc12)CC(C)C", "note": "(stereo not given)", "growth": "67.2% (inactive)"},
      {"smiles": "C1CCC([PH+](C2CCCCC2)C2CCCCC2[PH+](C2CCCCC2)C2CCCCC2)CC1.[Au].[CH-]1CCCCC1C1CCCC[N-]1", "note": "(stereo not given)", "growth": "-96.3% (active)"},
      {"smiles": "O=C1/C(=C/c2ccccc2Br)COc2ccc(O)cc21", "growth": "58.8% (inactive)"},
      {"smiles": "O=C(Nc1ccccc1O)c1ccc(CNC(=O)c2sccc2Nc2ccnc(C(F)(F)F)c2)cc1", "growth": "27.2% (inactive)"},
      {"smiles": "N#Cc1c(-c2ccc(Cl)cc2)nc(NN2C(=O)c3ccccc3C2=O)nc1N1CCOCC1", "growth": "84.4% (inactive)"},
      {"smiles": "O=C(OC(CO)C(=O)NC12CC3CC(CC(C3)C1)C2)c1ccc(Cl)cc1", "note": "(stereo not given)", "growth": "88.7% (inactive)"},
      {"smiles": "COc1ccc(/C=N/C2=C(C#N)C(c3ccccc3)c3ccc4ccccc4c3O2)cc1", "note": "(stereo not given)", "growth": "29.6% (inactive)"},
      {"smiles": "CC(C)c1ccc(C(=O)Nc2sc3c(c2C(N)=O)CCC(=O)C3)cc1", "growth": "-97.1% (active)"},
      {"smiles": "N=C(N)c1ccc(-c2ccc(-c3ccc(Cl)cc3Cl)s2)cc1", "growth": "21.8% (inactive)"},
      {"smiles": "O=C(/C=C/c1cccc(Cl)c1)c1ccc(Nc2nc(Nc3ccc(F)cc3)nc(Nc3ccc(Cl)cc3)n2)cc1", "growth": "94.6% (inactive)"},
      {"smiles": "COc1c(B(O)O)cccc1-c1nc2c(F)cc3[nH]ncc3c2c2c1CCCC2", "growth": "-1.82% (active)"},
      {"smiles": "N#Cc1ccc(O)c(C2=NCC(c3ccccc3)O2)c1", "note": "(stereo not given)", "growth": "20.1% (inactive)"},
      {"smiles": "COC(=O)c1nc(-c2ccccc2)oc1S(=O)(=O)Cc1ccccc1", "growth": "72.9% (inactive)"},
      {"smiles": "OCCn1cc(-c2nc(-c3c[nH]c4ncccc34)cs2)c2cc(F)ccc21", "growth": "39.4% (inactive)"},
      {"smiles": "O=[N+]([O-])c1cccc(-c2nc3cc4nc5ccccc5[nH]c4cc3n2)c1", "growth": "84.4% (inactive)"},
      {"smiles": "CN(C)c1ccc(C(=O)OCCCCCCl)cc1", "growth": "77.8% (inactive)"},
      {"smiles": "CC(C)COc1nc2c(c(=O)n(C)c(=O)n2C)n1C", "growth": "94.7% (inactive)"},
      {"smiles": "Nc1nc(-c2ccc(Cl)cc2)nc2c1sc(=S)n2-c1ccccc1", "growth": "-38.4% (active)"},
      {"smiles": "Cc1ccc(NC(=O)c2sc3nc(C)c(Br)c(C)c3c2N)cc1", "growth": "65.4% (inactive)"},
      {"smiles": "Cc1cc(N2CCCCC2)cc(C)c1-c1csc(NC(=O)c2ccncc2)n1", "growth": "36.9% (inactive)"},
      {"smiles": "CCN1C(=S)N(c2ccccc2)C2C1NN=c1s/c(=C3\\C(=O)N(C(C)C)c4ccccc43)c(=O)n12", "note": "(stereo not given)", "growth": "80.5% (inactive)"},
      {"smiles": "O=C(N(c1ccccc1)c1ccccc1)n1cc(I)c2nc(Cl)nc(Cl)c21", "growth": "54.4% (inactive)"}
    ]},
    {"tested_on": "TK-10 renal", "assay": "NCI-60 one-dose screen, 48 h (100 = growth as untreated, 0 = no growth, -100 = all killed)", "settings": "10 µM unless noted", "values": [
      {"smiles": "CCCCCCCC[C@@H]1N[C@@H](C(=O)OC)Cc2c1[nH]c1ccccc21", "growth": "101% (inactive)"},
      {"smiles": "COC(=O)c1cc(N=C2NC(=O)/C(=C/C=C/c3ccccc3)S2)ccc1O", "growth": "53.2% (inactive)"},
      {"smiles": "CSc1nnc(-c2cc3c([nH]c4ccccc43)c(-c3cccc(O)c3)n2)n1-c1ccccc1", "growth": "62.2% (inactive)"},
      {"smiles": "Cc1ccc(-c2nc([P+](c3ccccc3)(c3ccccc3)c3ccccc3)c(S(=O)(=O)c3ccc(C)cc3)o2)cc1", "growth": "2.83% (active)"},
      {"smiles": "O=S(=O)(NCCNc1nccc(-c2c(-c3ccc(F)c(O)c3)nc3occn23)n1)c1ccc(Cl)cc1", "growth": "122% (inactive)"},
      {"smiles": "COc1ccc2c(c1)c(-c1nc(-c3c[nH]c4ccncc34)cs1)cn2C", "growth": "43.4% (inactive)"},
      {"smiles": "CC(C)c1ccc(C(=O)Nc2nc3ccc(O)c(CN(C)C)c3s2)cc1", "growth": "99.6% (inactive)"},
      {"smiles": "O=C1Nc2ccccc2/C1=C/c1nc2ccccc2c(=O)[nH]1", "growth": "181% (inactive)"},
      {"smiles": "O=C(c1ccccc1)c1ccc(C2CCCCC2)cc1", "growth": "81.5% (inactive)"},
      {"smiles": "C=CC(=O)N1CCN(c2cccc(Oc3nccc(Nc4nnc(-c5ccc(Br)cc5)s4)n3)c2)CC1", "growth": "111% (inactive)"},
      {"smiles": "O=C1C(Cl)=C(Nc2ccc(S(=O)(=O)N3CCOCC3)cc2)C(=O)c2ccccc21", "growth": "105% (inactive)"},
      {"smiles": "CCOC(=O)C1=C(C)NC(=O)NC1c1c(Cl)n(CCCl)c2ccccc12", "note": "(stereo not given)", "growth": "34.1% (inactive)"},
      {"smiles": "CCCC/C=C/[C@@H]1C[C@H]1CCO", "growth": "96.4% (inactive)"},
      {"smiles": "C=C(CBr)[C@@H]1CC[C@]2(C(=O)O)CC[C@]3(C)[C@H](CC[C@@H]4[C@@]5(C)CCC(=O)C(C)(C)[C@@H]5CC[C@]43C)[C@@H]12", "growth": "112% (inactive)"},
      {"smiles": "CC/C=C\\C[C@H](O)C/C=C1/C(=O)C=C[C@@H]1C/C=C\\CCCC(=O)N(C)C", "growth": "-6.21% (active)"},
      {"smiles": "CNC(=O)c1[nH]cc(-c2ccc(OC)cc2)c1-c1cc(OC)c2c(c1OC)OCO2", "growth": "108% (inactive)"},
      {"smiles": "O=C(/C=C/c1cccs1)Nc1ncc(Cc2ccccc2F)s1", "growth": "49.6% (inactive)"},
      {"smiles": "CCCn1cc2c(=O)nc3sc(Cc4ccccc4)c(C)n3c2n1", "growth": "92.9% (inactive)"},
      {"smiles": "CCC(C)N(CCNc1cc(OC)cc2cccnc12)CC(C)C", "note": "(stereo not given)", "growth": "101% (inactive)"},
      {"smiles": "C1CCC([PH+](C2CCCCC2)C2CCCCC2[PH+](C2CCCCC2)C2CCCCC2)CC1.[Au].[CH-]1CCCCC1C1CCCC[N-]1", "note": "(stereo not given)", "growth": "-58.7% (active)"},
      {"smiles": "O=C1/C(=C/c2ccccc2Br)COc2ccc(O)cc21", "growth": "105% (inactive)"},
      {"smiles": "O=C(Nc1ccccc1O)c1ccc(CNC(=O)c2sccc2Nc2ccnc(C(F)(F)F)c2)cc1", "growth": "4.53% (active)"},
      {"smiles": "N#Cc1c(-c2ccc(Cl)cc2)nc(NN2C(=O)c3ccccc3C2=O)nc1N1CCOCC1", "growth": "100% (inactive)"},
      {"smiles": "O=C(OC(CO)C(=O)NC12CC3CC(CC(C3)C1)C2)c1ccc(Cl)cc1", "note": "(stereo not given)", "growth": "102% (inactive)"},
      {"smiles": "COc1ccc(/C=N/C2=C(C#N)C(c3ccccc3)c3ccc4ccccc4c3O2)cc1", "note": "(stereo not given)", "growth": "59.7% (inactive)"},
      {"smiles": "CC(C)c1ccc(C(=O)Nc2sc3c(c2C(N)=O)CCC(=O)C3)cc1", "growth": "-10.6% (active)"},
      {"smiles": "N=C(N)c1ccc(-c2ccc(-c3ccc(Cl)cc3Cl)s2)cc1", "growth": "110% (inactive)"},
      {"smiles": "O=C(/C=C/c1cccc(Cl)c1)c1ccc(Nc2nc(Nc3ccc(F)cc3)nc(Nc3ccc(Cl)cc3)n2)cc1", "growth": "127% (inactive)"},
      {"smiles": "COc1c(B(O)O)cccc1-c1nc2c(F)cc3[nH]ncc3c2c2c1CCCC2", "growth": "16.2% (inactive)"},
      {"smiles": "N#Cc1ccc(O)c(C2=NCC(c3ccccc3)O2)c1", "note": "(stereo not given)", "growth": "52.2% (inactive)"},
      {"smiles": "COC(=O)c1nc(-c2ccccc2)oc1S(=O)(=O)Cc1ccccc1", "growth": "5.41% (active)"},
      {"smiles": "OCCn1cc(-c2nc(-c3c[nH]c4ncccc34)cs2)c2cc(F)ccc21", "growth": "62.1% (inactive)"},
      {"smiles": "O=[N+]([O-])c1cccc(-c2nc3cc4nc5ccccc5[nH]c4cc3n2)c1", "growth": "105% (inactive)"},
      {"smiles": "CN(C)c1ccc(C(=O)OCCCCCCl)cc1", "growth": "96.5% (inactive)"},
      {"smiles": "CC(C)COc1nc2c(c(=O)n(C)c(=O)n2C)n1C", "growth": "105% (inactive)"},
      {"smiles": "Nc1nc(-c2ccc(Cl)cc2)nc2c1sc(=S)n2-c1ccccc1", "growth": "14.1% (inactive)"},
      {"smiles": "Cc1ccc(NC(=O)c2sc3nc(C)c(Br)c(C)c3c2N)cc1", "growth": "50.7% (inactive)"},
      {"smiles": "Cc1cc(N2CCCCC2)cc(C)c1-c1csc(NC(=O)c2ccncc2)n1", "growth": "77.3% (inactive)"},
      {"smiles": "CCN1C(=S)N(c2ccccc2)C2C1NN=c1s/c(=C3\\C(=O)N(C(C)C)c4ccccc43)c(=O)n12", "note": "(stereo not given)", "growth": "86.6% (inactive)"},
      {"smiles": "O=C(N(c1ccccc1)c1ccccc1)n1cc(I)c2nc(Cl)nc(Cl)c21", "growth": "86.8% (inactive)"}
    ]}
  ]
}
